Consider five molecules from PubChem BioAssay.

Calls of active or inactive are those of the source.

The test system of test [1] is Plasmodium falciparum Sir2 (PF13_0152, Sir2A). In words: pfSir2 binders on small-molecule microarrays, primary screen, biochemical, small-molecule microarray, 635 nm fluorescence (AID 1098).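 Note: score merges spot fluorescence intensity with its signal-to-noise ratio.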 The following applies: small-molecule microarray binding, fluorescence 635 nm; higher = more signal.
The nature of test [2]: small-molecule microarray binders of probe aDKK1, primary screen, biochemical, biotinylated probe, 635/667 nm fluorescence (AID 1099).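 Note: score merges 667nm spot fluorescence with signal to noise across triplicate slides.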 To be noted: higher = more signal.
Test [3] is described as follows: small-molecule microarray binders of probe aCHRDL2, primary screen, biochemical, biotinylated probe, 635/667 nm fluorescence (AID 1100). To be noted: higher = more signal.
Test [4] in a line: splicing luciferase reporter signal modulators, primary screen, spliceosome inhibition project, cell-based, HEK293, splice +/- reporter (AID 1101).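 Note: HEK293 cells carrying a splicing-competent luciferase reporter gene; test concentration not given here.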 To be noted: luminescence, 24 h, higher = more signal, called active from +8 up or from −8 down. In general terms: Reporter assays use an easily measured gene product as a stand-in for the process of interest.
Test [5] deals with Fibroblast growth factor 10 (Homo sapiens) (UniProt O15520). The test is described as follows: FGF10 binders on small-molecule microarrays, primary screen, biochemical, small-molecule microarray, 635 nm fluorescence (AID 1102). To be noted: FGF10 binding, fluorescence 635 nm, higher = more signal.
Sequence of Fibroblast growth factor 10 (Homo sapiens) (O15520 whole entry, looked up): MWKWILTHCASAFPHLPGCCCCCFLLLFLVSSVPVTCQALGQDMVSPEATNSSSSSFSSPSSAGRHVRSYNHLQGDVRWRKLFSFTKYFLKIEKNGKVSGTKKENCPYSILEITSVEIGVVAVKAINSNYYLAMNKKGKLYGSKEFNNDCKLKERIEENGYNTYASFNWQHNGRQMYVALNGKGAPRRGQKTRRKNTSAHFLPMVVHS
In test [6] the test system is glycogen synthase kinase-3 (GSK3A per assay name; protocol says GSK3B). In words: GSK3 binders on small-molecule microarrays, primary screen, biochemical, small-molecule microarray, 635 nm fluorescence, GSK3A (AID 1103). Note: the record names both GSK3A and GSK3B. The following applies: small-molecule microarray binding, fluorescence 635 nm; higher = more signal.
For test [7], the target named is Epidermal growth factor receptor (Homo sapiens) (UniProt P00533). In words: EGFR binders on small-molecule microarrays, primary screen, biochemical, small-molecule microarray, 635 nm fluorescence (AID 1104).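 Note: score merges 667 nm emission intensity with spot signal to noise over triplicate slides.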 The following applies: EGFR binding, higher = more signal.
Sequence of Epidermal growth factor receptor (Homo sapiens) (P00533 whole entry, looked up): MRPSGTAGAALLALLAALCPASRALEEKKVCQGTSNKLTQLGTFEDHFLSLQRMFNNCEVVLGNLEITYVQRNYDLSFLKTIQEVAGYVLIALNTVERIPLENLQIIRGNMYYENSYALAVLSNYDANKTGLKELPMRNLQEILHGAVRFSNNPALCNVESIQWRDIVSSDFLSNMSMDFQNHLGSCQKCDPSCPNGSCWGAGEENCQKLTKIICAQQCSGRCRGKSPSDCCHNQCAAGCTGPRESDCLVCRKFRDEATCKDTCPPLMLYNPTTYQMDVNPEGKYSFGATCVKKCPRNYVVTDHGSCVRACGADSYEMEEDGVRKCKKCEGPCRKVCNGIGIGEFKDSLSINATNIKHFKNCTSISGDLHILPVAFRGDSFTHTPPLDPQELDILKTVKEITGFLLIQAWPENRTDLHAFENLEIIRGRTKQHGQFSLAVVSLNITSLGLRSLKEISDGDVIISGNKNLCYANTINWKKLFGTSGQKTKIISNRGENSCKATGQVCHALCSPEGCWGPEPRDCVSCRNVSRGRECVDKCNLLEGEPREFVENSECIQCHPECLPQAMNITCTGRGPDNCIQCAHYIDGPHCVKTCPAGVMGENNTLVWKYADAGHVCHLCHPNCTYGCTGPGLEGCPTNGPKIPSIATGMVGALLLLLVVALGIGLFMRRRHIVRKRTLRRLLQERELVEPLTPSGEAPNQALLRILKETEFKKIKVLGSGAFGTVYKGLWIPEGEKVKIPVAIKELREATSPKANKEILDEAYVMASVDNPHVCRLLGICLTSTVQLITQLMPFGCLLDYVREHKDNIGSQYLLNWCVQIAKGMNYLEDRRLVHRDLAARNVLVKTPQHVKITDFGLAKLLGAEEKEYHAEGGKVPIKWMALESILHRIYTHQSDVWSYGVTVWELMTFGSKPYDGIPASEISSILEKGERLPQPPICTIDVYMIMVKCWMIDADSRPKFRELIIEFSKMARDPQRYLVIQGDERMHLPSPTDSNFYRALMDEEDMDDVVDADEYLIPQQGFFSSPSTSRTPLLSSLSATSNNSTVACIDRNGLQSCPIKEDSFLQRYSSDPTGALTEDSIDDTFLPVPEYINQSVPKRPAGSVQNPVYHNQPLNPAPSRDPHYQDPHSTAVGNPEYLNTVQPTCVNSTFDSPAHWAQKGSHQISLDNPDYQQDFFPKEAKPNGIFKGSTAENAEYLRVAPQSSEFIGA
In test [8] the target is Follistatin-related protein 3 (Homo sapiens) (UniProt O95633). In words: FSTL3 binders on small-molecule microarrays, primary screen, biochemical, small-molecule microarray, 635 nm fluorescence (AID 1105).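 Note: score merges emission near 667 nm and signal to noise per printed spot across three slides.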 The following applies: FSTL3 binding, higher = more signal.
Sequence of Follistatin-related protein 3 (Homo sapiens) (O95633 whole entry, looked up): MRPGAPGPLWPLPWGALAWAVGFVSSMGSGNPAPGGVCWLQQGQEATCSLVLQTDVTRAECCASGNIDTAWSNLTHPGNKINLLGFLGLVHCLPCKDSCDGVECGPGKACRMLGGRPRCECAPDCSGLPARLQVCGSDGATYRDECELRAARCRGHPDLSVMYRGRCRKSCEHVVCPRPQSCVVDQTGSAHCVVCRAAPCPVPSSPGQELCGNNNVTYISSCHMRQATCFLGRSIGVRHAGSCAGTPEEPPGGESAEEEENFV
The target in test [9] is Dickkopf-related protein 1 (Homo sapiens) (UniProt O94907). The test is described as follows: DKK1 binders on small-molecule microarrays, primary screen, biochemical, small-molecule microarray, 635 nm fluorescence scan (AID 1106).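 Note: score merges emission near 667 nm with signal to noise over three replicate slides.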 The following applies: DKK1 binding, higher = more signal.
Sequence of Dickkopf-related protein 1 (Homo sapiens) (O94907 whole entry, looked up): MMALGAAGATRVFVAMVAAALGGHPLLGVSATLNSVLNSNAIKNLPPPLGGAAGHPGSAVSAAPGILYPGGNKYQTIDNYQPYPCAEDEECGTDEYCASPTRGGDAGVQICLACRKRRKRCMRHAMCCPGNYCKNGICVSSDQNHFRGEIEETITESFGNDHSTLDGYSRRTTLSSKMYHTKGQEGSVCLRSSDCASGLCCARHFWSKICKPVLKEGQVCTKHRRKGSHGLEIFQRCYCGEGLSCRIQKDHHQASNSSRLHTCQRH
Test [10] deals with Inhibin beta A chain (activin A). In words: INHBA (activin A) binders on microarrays, primary screen, biochemical, small-molecule microarray, 635 nm fluorescence scan (AID 1107).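 Note: mouse activin A protein probed at 4.33 µg/mL on printed slides; score merges bound-protein fluorescence near 667 nm with spot signal-to-noise.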 To be noted: small-molecule microarray binding, higher = more signal.
Test [11] deals with Human papillomavirus type 1a protein E7 (residues 44-93). In words: HPV1a E7 fragment binders on microarrays, primary screen, biochemical, small-molecule microarray, residues 44-93, 635 nm fluorescence (AID 1108).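 Note: E7 fragment applied at 1 µg/mL in TBST for 1 h at 4 C; score combines spot fluorescence with its signal to noise ratio.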 To be noted: small-molecule microarray binding, fluorescence 635 nm; higher = more signal.
The nature of test [12]: modulators of HCV replicon luciferase signal, primary screen, HCV replication inhibitor project, Huh7 cells, luciferase reporter (AID 1109).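 Note: huh7 hepatoma cells harbouring a luciferase neomycin HCV replicon reporter; luciferase luminescence as measure of HCV replicon replication; test concentration not given here.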 To be noted: 48 h, higher = more signal.
Test [13] addresses Left-right determination factor 2 (Homo sapiens) (UniProt O00292). In words: LEFTY2 binders on small-molecule microarrays, primary screen, biochemical, small-molecule microarray, 635 nm fluorescence scan (AID 1110). The following applies: LEFTY2 binding, higher = more signal.
Test [14] addresses Calmodulin-1 (Homo sapiens) (UniProt P0DP23). In words: CALM1 binders on microarrays, EGTA buffer, profiling panel, biochemical, small-molecule microarray, Cy5-labelled CALM1 (AID 1111).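 Note: labelled calmodulin applied in Tris saline Tween buffer holding calcium plus EGTA and DTT.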 To be noted: Cy5-CALM1 binding fluorescence, higher = more signal.
Test [15] shares this target. In words: calcium-bound CALM1 binders on microarrays, profiling panel, artefact control for SMM control-protein annotation, biochemical, small-molecule microarray, Cy5-labelled CALM1, plus calcium (AID 1112).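 Note: score merges spot fluorescence with signal to noise from triplicate slides.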 The following applies: Cy5-CALM1 binding fluorescence, higher = more signal.
Test [16] is described as follows: small-molecule microarray binders of probe aWnt5a, primary screen, biochemical, biotinylated probe, 635/667 nm fluorescence (AID 1113).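 Note: score merges 667 nm fluorescence intensity with signal-to-noise per printed feature.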 The following applies: higher = more signal.
The nature of test [17]: small-molecule microarray binders of probe aShh, primary screen, biochemical, biotinylated probe, 635/667 nm fluorescence (AID 1114).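 Note: probe is biotin-labelled aShh protein from a stem cell growth factor screen; measures binding of labelled protein to compounds printed on the slide; score merges feature fluorescence at 667 nm with signal-to-noise.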 The following applies: higher = more signal.
A short description of test [18]: small-molecule microarray binders of probe aNog, primary screen, biochemical, biotinylated probe, 635/667 nm fluorescence (AID 1115).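 Note: probe is biotinylated aNog protein used at 0.15 µg/mL for 1 h at 4 C; z-score combines 667 nm fluorescence of each spot with its signal to noise.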 The following applies: higher = more signal.
For test [19], the target named is Torsin-1A-interacting protein 1 (Homo sapiens) (UniProt Q5JTV8). The test is described as follows: LAP1 binders from COS7 cell lysate, primary screen, small-molecule microarray, 635/667 nm fluorescence (AID 1116). The following applies: COS7-hLAP1 lysate binding, 635 nm fluorescence, higher = more signal.
Sequence of Torsin-1A-interacting protein 1 (Homo sapiens) (Q5JTV8 whole entry, looked up): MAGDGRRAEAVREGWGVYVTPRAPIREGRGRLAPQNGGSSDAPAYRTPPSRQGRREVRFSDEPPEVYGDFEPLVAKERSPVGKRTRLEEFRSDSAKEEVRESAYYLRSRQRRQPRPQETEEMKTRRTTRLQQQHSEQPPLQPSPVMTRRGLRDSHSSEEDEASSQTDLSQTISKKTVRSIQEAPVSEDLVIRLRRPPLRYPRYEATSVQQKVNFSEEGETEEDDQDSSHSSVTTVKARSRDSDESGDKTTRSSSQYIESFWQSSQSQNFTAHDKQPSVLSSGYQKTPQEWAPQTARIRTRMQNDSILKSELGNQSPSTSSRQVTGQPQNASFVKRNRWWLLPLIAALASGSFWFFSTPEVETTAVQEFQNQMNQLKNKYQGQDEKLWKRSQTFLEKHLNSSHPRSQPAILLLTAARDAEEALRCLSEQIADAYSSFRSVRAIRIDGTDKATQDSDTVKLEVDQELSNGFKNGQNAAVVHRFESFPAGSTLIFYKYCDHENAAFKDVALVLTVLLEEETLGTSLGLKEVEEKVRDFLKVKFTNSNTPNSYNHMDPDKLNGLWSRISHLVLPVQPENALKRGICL
For test [20], the target named is Alpha-bungarotoxin (Bungarus multicinctus) (UniProt P60615). In words: alpha-bungarotoxin binders on microarray, profiling panel, artefact control for SMM control protein annotation, biochemical, small-molecule microarray, Alexa647 label, 635/667 nm fluorescence (AID 1117). To be noted: alpha-BTX-A647 binding fluorescence, higher = more signal.
Sequence of Alpha-bungarotoxin (Bungarus multicinctus) (P60615 whole entry, looked up): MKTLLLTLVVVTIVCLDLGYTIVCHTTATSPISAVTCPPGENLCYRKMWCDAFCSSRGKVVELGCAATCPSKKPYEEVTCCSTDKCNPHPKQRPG

Sequence of Left-right determination factor 2 (Homo sapiens) (O00292 whole entry, looked up): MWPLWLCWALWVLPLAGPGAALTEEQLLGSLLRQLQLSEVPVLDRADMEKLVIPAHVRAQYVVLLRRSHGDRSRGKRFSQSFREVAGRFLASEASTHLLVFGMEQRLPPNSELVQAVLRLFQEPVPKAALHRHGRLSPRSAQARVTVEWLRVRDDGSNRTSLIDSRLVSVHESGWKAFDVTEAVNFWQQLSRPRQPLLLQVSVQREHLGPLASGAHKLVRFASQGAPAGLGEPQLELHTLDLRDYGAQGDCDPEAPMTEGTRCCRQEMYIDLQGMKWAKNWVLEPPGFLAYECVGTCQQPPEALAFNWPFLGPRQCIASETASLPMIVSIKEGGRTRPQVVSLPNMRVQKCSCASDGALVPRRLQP

On to `CC[C@H]1C2=C3C(CC[C@H]4C(OCc5ccc(F)cc5C(F)(F)F)OC[C@](C)([C@@H]34)N(C(=O)OC(C)(C)C)C2)C(COC(C)=O)C1COC(C)=O` (stereo not given in full), for which the composite z-score in [1] is 0.386; in test [2], 0.62; in test [3], 0.971; in test [5], 0.402; in test [6], 0.665; in [7], -0.379. Also, the composite z-score was 0.418 in [8]; -0.583 in [9]; 0.691 in test [10]; 1.35 in [11]; -0.747 in test [13]; 1.97 in test [14]. Further, the composite z-score is 1.15 in [15]; 0.24 in test [16]; 1.15 in test [17]; -0.313 in test [18]; 0.0366 in [19]; 0.729 in test [20]. Besides, the results for the z-score in test [4] and in test [12] were -0.695 (inactive) and -0.567, respectively.

For the molecule `CC(C)c1ccc(NN2C(C(O)C3CCCCC3)C=CC3C(=O)N(c4ccccc4)C(=O)C32)cc1` (stereo not given), the composite z-score in test [1] worked out at 1.4; in test [2], 0.929; in test [3] it was 1.11; in test [5], 0.802; in [6], 1.24; in test [7] it was 0.478. Besides, the composite z-score stood at 1.11 in [8]; 0.794 in test [9]; 0.874 in test [10]; 0.324 in test [11]; 0.176 in [13]; 2.23 in test [14]. Further, the composite z-score in [15] is 0.842; in test [16], 0.0219; in test [17], -0.144; in [18], 0.302; in test [19], 0.678; in test [20], 1.9. Also, the z-score in test [4] is 0.194 (inactive); in test [12], -0.482.

Take `CCN1C(=O)C2CC(=O)C3C(CN(S(=O)(=O)c4ccc(C)cc4)C3c3ccc(C)cc3)C2C1=O` (stereo not given): the composite z-score was 0.959 in test [1]; 0.972 in test [2]; 0.882 in test [3]; 0.193 in test [5]; 0.338 in test [6]; -0.483 in test [7]. The composite z-score in test [8] is -0.167; in test [9] it was -0.295; in test [10], 1.15; in test [11], -1.69; in test [13] it was 0.015; in test [14], 1.85. The composite z-score in test [15] is 0.495; in test [16], -0.0269; in [17], 0.749; in test [18], 0.685; in [19], 1.08; in [20] it was -0.344. Further, the z-score in test [4] was -0.106 (inactive); in test [12] it was -2.44.

In the case of `C=CCOC(=O)[C@H]1[C@@H]2C(=O)O[C@@H](c3ccccc3)[C@@H](c3ccccc3)N2[C@@H](c2ccc(OCCOC(=O)[C@H]3C[C@H]4C(=O)NCC(=O)N4[C@H]3c3cccc(OCCO)c3)cc2)[C@]12C(=O)Nc1ccc(I)cc12`, the composite z-score is 1.1 in [1]; -0.109 in test [2]; 0.0341 in [3]; 1.37 in [5]; 1.3 in [6]; 0.504 in test [7]. Also, the composite z-score in test [8] was found to be 1.37; in [9], 0.614; in test [10], 0.622; in test [11], 1.23; in test [13], 0.541; in test [14] it was 1.05. In addition, the composite z-score was 0.0934 in test [15]; 0.0629 in test [16]; 0.131 in test [17]; 0.131 in test [18]; 1.44 in [19]; 1.08 in test [20]. The results for the z-score in test [4] and in test [12] were 0.341 (inactive) and -0.903, respectively.

Take `CCCCCN1CC=CC23O[C@@H]4/C=C\CCCOC(=O)C4[C@H]2C(=O)N(CCCCCO)[C@@H]3C1=O` (stereo not given in full): the composite z-score in [1] is 0.447; in test [2] it was -0.267; in test [3], 0.337; in test [5], -0.566; in test [6] it was -0.364; in test [7] it was -0.779. Besides, the composite z-score in [8] was -0.521; in test [9], -0.833; in test [10] it was 0.468; in test [11], -0.735; in test [13], -1.08; in test [14], -0.517. The composite z-score in [15] is -0.97; in [16] it was -0.224; in test [17] it was 0.0121; in [18], -0.121; in test [19] it was -1.28; in [20] it was -0.543. The z-score is -0.831 (inactive) in test [4] and -0.831 in [12].
